High-throughput results (PubChem)
Cruzain Triton: blocks cruzain activity in presence of Triton detergent; P25779; purified cruzain, Z-FR-AMC fluorescence, 0.01% Triton; Potency, µM, inactives show max response, negative = inhibition, hits mostly inhibitors; 0.43% of 200,000 active;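 note: plate controls were neutral wells for no effect and buffer without enzyme for full effect; nearly all actives have a fitted effect of over 40% in size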
Target sequence (P25779 123-467 limits assumed): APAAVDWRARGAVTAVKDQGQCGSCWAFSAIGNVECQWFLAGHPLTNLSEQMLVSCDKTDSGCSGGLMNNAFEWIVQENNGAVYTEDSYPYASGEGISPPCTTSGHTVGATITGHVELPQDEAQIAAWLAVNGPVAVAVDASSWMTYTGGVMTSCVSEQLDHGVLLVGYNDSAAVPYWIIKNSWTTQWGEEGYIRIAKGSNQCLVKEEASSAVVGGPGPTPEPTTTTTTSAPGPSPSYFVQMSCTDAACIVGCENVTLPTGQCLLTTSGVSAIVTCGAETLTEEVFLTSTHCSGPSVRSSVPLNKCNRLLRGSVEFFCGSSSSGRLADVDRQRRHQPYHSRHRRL
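Cruzain (1.5 nM) preincubated 15 min at RT with compound in 100 mM sodium acetate pH 5.5, 5 mM DTT, 0.01% Triton X-100. Reaction started with 2 uM Z-FR-AMC; AMC fluorescence (ex 360/em 450 nm) change over 60 s gave rate.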
Cruzain inh noDet: inhibitors of Trypanosoma cruzi cruzain without detergent; AID 1476; purified cruzain, Z-FR-AMC fluorescence, no detergent; P25779; 2.3% of 200,000 active; Potency, µM, for the others: max response, negative = inhibition, most hits filed as inhibitors;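 note: plate controls were enzyme without inhibitor for no effect and buffer without enzyme for full effect; nearly all actives have a fitted effect of over 40% in size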
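Detergent-free condition (0.00005% Triton X-100) in acetate buffer pH 5.5 with DTT. 1.5 nM enzyme and compound were pre-mixed 15 min, then 2 uM Z-FR-AMC substrate added; reaction progress from fluorescence change between first and third reads (60 s).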
Starred values were filed as active, the others as inactive; u = inconclusive. The list is not random: actives were taken first. Their share in the collection is about 2.5%. Calls come from the whole dose curve; as a rule, active = well fitted curve in the direction sought with a large enough effect; inconclusive = small, poorly fitted or top-dose-only effect, or another doubt; inactive = no such curve, though single readings can be large; an effect the other way counts as inactive or inconclusive. Potency is the fitted concentration of half-maximal effect.

SMILES | Cruzain Triton | Cruzain inh noDet
O=S(=O)(c1ccccc1C(F)(F)F)N1CCN(S(=O)(=O)c2ccccc2C(F)(F)F)CC1 | 3% | 20µM*
CCc1cc2ccccc2nc1SCC(=O)Nc1cc(C)on1 | 1% | -8%
CCc1cccc(CC)c1NC(=O)Cn1nnc2sc3c(c2c1=O)CCCC3 | 0% | 14%
Cc1ccc2nc(SCC(=O)NCc3cccs3)c(C#N)cc2c1 | 6% | 10µM*
COc1ccc2cc3cc(C(=O)NCc4ccccn4)oc3nc2c1 | 32µM* | u
O=C(/C=C1\SC(=O)N(CC(=O)Nc2ccc(Cl)cc2)C1=O)Nc1ccc(F)cc1 | -3% | u
COc1ccc(-c2nc3cnc(Oc4cccc(Cl)c4)nc3n(C3CC3)c2=O)cc1 | 1% | 28%
CN1CCN(C(=O)CSc2nc(-c3ccncc3)ccc2C#N)CC1 | -5% | 2%
O=C(c1ccccc1)[C@H]1[C@H](c2ccccc2[N+](=O)[O-])N1C1CCCCC1 (some centres undefined) | 1% | -3%
COc1cccc(/C=N/NC(=O)c2cc3cc([N+](=O)[O-])ccc3s2)c1O | 3.5µM* | 10µM*
Cc1ccc(-c2csc(N(CC3CCCO3)C(=O)c3ccco3)n2)cc1 (centres undefined) | -7% | 11%
C[C@@H]1O[C@@H](O[C@H]2CC[C@]3(C=O)C4CC[C@]5(C)[C@@H](C6=CC(=O)OC6)CC[C@]5(O)[C@@H]4CC[C@]3(O)C2)[C@H](O)[C@H](O)[C@H]1O (some centres undefined) | 3% | -10%
Cc1ccc(NC(=O)Cn2c(=O)n(Cc3ccc(C(=O)NCc4ccc5c(c4)OCO5)cc3)c(=O)c3ccccc32)cc1 | -4% | u
CCOC(=O)c1c(-c2ccc(OC)cc2)csc1NC(=O)CCN1C(=O)c2ccccc2C1=O | -3% | 16µM*
O=C(N/N=C/c1cn(-c2ccccc2)nc1-c1cc2ccccc2o1)c1ccccc1Br | -4% | 7.9µM*
COc1ccc(C2CC(c3ccccc3)=NN2C(=O)COC(=O)c2cccc(S(=O)(=O)N(C)C)c2)cc1 (centres undefined) | 4% | u
Cc1ccc(C(=O)NNC(=O)CSc2nnc3c(n2)[nH]c2ccc(F)cc23)cc1 | -14% | u
Cc1ccc(NC(=O)CC2Nc3ccccc3NC2=O)cc1C (centres undefined) | -12% | 0%
CCCCc1ccc(NC(=O)c2ccc3c(c2)CCN3S(=O)(=O)c2ccccc2)cc1 | -2% | u
CCOC(=O)C1CCN(C(=O)Nc2ccc3c(c2)nc(C)n3C)CC1 | 4% | -3%
Cc1cccc(C(=O)NC(NC(=S)Nc2ccc(S(N)(=O)=O)cc2)C(Cl)(Cl)Cl)c1 (centres undefined) | 13µM* | 25µM*
COc1ccc(CNC(=O)CSc2nc(-c3ccccc3)cc(-c3cccs3)c2C#N)cc1 | 4% | 10µM*
O=C(CSc1nc2c([nH]c3ccccc32)c(=O)n1-c1ccccc1F)Nc1cccc(Cl)c1 | 0% | 13µM*
O=c1cc(O)c2c(=O)n(-c3ccccc3)c3c(c2o1)CCCCC3 | -7% | -6%
COc1ccc(C2c3c(ccc4ccccc34)Oc3ncn4nc(CO/N=C/c5ccccc5)nc4c32)cc1 (centres undefined) | 5% | 3.2µM*
SMILES | Cruzain Triton | Cruzain inh noDet
N#C/C(=C\c1ccc(-c2ccc(C(=O)O)cc2)o1)C(=O)Nc1ccccc1C(=O)O | -3% | 2%
CN(C)c1ccc(-c2nc3ccccn3c2Nc2ccc3c(c2)OCCO3)cc1 | -5% | -10%
COc1ccc(C2c3c(oc4ccc(Cl)cc4c3=O)C(=O)N2CCCN(C)C)cc1OC (centres undefined) | 0% | -7%
CC1=C(C(=O)Nc2ccccc2)C(CC(C)C)n2nc(SCc3ccccc3C)nc2N1 (centres undefined) | -2% | 1%
CCN(C(=O)Cc1c(C(=O)O)c(C)cn1C)c1cccc(Cl)c1 | 1% | 2%
CN(CC(=O)O)Cc1c(O)c(Cl)cc(Cl)c1Cl | 1% | 8%
Cc1ccccc1-n1c(SCC(=O)N/N=C/c2c(C)nn(-c3ccccc3)c2C)nc2ccccc2c1=O | -3% | u
BrC/C=C/CBr | 1% | 0%
Cc1cc(NS(=O)(=O)c2ccc(Nc3nc(-c4sc(NC(=O)c5ccccc5)nc4C)cs3)cc2)no1 | -11% | 6.3µM*
Nc1nc(SCC(=O)NCc2ccc(F)cc2)[nH]c(=O)c1NC(=O)c1ccc(Cl)cc1 | 2% | 25µM*
CN(C)c1ccc(-c2nn3c(-c4ccc(Cl)cc4Cl)nnc3s2)cc1 | 2% | u
N#Cc1cc(-c2ccccc2)nnc1Sc1ccc(F)cc1 | 0% | 4%
Cc1ccc(NC(=O)CCc2nnc3n(C)c(=O)c4sccc4n23)cc1C | 0% | 7%
COc1ccc(C2=NN(C(=O)CSc3nc4ccccc4s3)C(c3ccc(OC)cc3)C2)cc1 (centres undefined) | -3% | u
O=C(Nc1ccc(N=Nc2ccccc2)cc1)c1ccc(Cl)cc1Cl | 7% | 13µM*
CCC(=O)N1c2ccccc2CC1C(=O)NCCN1CCN(c2cc(Cl)ccc2C)CC1 (centres undefined) | 1% | 6%
O=C1CCCC(=O)N1c1ccc(Oc2ccc(Cl)cc2)cc1 | -4% | -1%
